Screening data: PubChem BioAssay, several laboratories
Bim-Bcl-XL – disrupts Bim peptide binding to human Bcl-XL | Q07817 | bead flow cytometry, fluorescence | inhibition, % at 10 µM | hit rate 0.04% among 190,000 | AID 1007
Bfl-1 Bim block – inhibitors of Bim-Bfl-1 interaction, human | hit rate 0.12% among 190,000 | inhibition, % at 10 µM | AID 1008 | Bead-based flow cytometry, Bim-Bfl-1 binding inhibition | Q16548
Bim-Bcl-B – human Bim-Bcl-B interaction inhibition | inhibition, % at 10 µM | bead-based flow cytometry, Bim peptide-Bcl-B binding | hit rate 0.073% among 190,000
PKD1 inh – blocks activity of human protein kinase D1 | Q15139 | PKD1 kinase fluorescence polarization assay | inhibition, % (test concentration not listed) | hit rate 0.056% among 200,000 | AID 797; in the data active = inhibition above about 50%
Target sequence (Q15139 whole entry, looked up): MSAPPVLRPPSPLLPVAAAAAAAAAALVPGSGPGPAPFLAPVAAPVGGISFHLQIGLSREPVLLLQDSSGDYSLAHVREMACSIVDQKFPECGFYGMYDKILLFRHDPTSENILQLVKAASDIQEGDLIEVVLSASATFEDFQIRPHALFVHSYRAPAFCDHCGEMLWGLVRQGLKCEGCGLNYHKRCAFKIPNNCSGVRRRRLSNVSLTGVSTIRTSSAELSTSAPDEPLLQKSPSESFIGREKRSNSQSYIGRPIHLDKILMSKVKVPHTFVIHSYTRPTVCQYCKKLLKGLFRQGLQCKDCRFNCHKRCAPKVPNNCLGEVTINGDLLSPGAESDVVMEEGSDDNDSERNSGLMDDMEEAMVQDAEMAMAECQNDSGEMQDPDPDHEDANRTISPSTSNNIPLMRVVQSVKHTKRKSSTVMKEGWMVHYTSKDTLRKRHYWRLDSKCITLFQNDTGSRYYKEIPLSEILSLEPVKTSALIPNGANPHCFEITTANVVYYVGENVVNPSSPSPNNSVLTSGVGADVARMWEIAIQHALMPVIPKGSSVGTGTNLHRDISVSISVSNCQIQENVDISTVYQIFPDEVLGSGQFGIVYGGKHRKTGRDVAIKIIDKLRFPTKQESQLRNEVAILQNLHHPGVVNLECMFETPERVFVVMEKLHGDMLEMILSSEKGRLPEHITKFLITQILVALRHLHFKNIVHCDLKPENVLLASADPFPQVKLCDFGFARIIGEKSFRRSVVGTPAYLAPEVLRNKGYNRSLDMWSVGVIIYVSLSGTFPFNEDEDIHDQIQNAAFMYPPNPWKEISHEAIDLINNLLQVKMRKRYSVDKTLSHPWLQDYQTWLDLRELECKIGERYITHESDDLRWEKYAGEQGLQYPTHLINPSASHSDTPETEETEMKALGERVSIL
Bcl-W Bim block – inhibitors of Bim-Bcl-W interaction, human. Q92843. bead-based flow cytometry, Bim peptide-Bcl-W binding. inhibition, % at 10 µM. hit rate 0.02% among 190,000. AID 952;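 also: higher means less fluorescent Bim peptide bound to Bcl-W beads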
Bim-Bcl-2 – disrupts Bim peptide binding to human Bcl-2. P10415. Bead-based flow cytometry, Bim peptide-Bcl-2 binding. inhibition, % at 10 µM. hit rate 0.06% among 190,000. AID 950; in the data active = inhibition above about 40%
Bim-Bcl-XL DR – Bim-Bcl-XL interaction regulation, dose confirmation; shares compounds with Bfl-1 Bim block; bead-based flow cytometry, Bim-Bcl-XL binding; inhibition of binding at 100 µM; 40 tested, under 10 active; call rule not given here
A number is an active result; i = inactive; nt = not tested or not shown. Compounds with a hit are over-represented: about 0.24% of the library has one in this group of screens. Rule as the data show it, unless noted: active = inhibition above about 40%.

SMILES | Bim-Bcl-XL | Bfl-1 Bim block | Bim-Bcl-B | PKD1 inh | Bcl-W Bim block | Bim-Bcl-2 | Bim-Bcl-XL DR
Cc1cc2nn(-c3cccc4ccccc34)nc2cc1N | i | 48 | i | i | i | i | i
Nc1ccc2c(c1)C(=O)C(=O)c1ccccc1-2 | i | i | i | i | i | i | nt
COc1ccc2nc3sc(C(=O)N4CCN(C)CC4)cc3cc2c1 | i | i | i | i | i | i | nt
COc1cc(NC(=O)c2c(F)c(F)c(F)c(F)c2F)c(OC)cc1Cl | i | i | i | i | i | i | nt
COc1cc(N=C2SSNC2Cl)c(OC)cc1Cl (stereo unspecified) | nt | nt | nt | nt | nt | nt | i
COc1cc(OC)cc(C(=O)/C=C2\Sc3ccccc3N2C)c1 | i | i | i | i | i | i | nt
Cc1ccc(OCc2nnc(NC(=O)c3ccco3)s2)cc1 | i | i | i | i | i | i | nt
N#CC1=C(S)N(c2ccc(F)cc2)C(c2cccs2)NC1=O (stereo unspecified) | i | i | i | i | i | i | nt
O=C(Nc1nnc(COc2ccc(Cl)cc2)s1)c1ccco1 | i | i | i | i | i | i | i
